# High-throughput results from PubChem BioAssay.
# The sample as a whole holds a higher share of hits than the screen did.
# ST2 inh – inhibitors of human ST2 (IL1RL1) binding to IL-33 | Q01638 | AlphaLISA ST2-Fc/biotin-IL-33 interaction, 1 h | inhibition, % for hits at 17 µM | actives 2.3% (n = 78,000) | AID 1259354; in the data active = inhibition above about 30%
# Target sequence (Q01638 whole entry, looked up): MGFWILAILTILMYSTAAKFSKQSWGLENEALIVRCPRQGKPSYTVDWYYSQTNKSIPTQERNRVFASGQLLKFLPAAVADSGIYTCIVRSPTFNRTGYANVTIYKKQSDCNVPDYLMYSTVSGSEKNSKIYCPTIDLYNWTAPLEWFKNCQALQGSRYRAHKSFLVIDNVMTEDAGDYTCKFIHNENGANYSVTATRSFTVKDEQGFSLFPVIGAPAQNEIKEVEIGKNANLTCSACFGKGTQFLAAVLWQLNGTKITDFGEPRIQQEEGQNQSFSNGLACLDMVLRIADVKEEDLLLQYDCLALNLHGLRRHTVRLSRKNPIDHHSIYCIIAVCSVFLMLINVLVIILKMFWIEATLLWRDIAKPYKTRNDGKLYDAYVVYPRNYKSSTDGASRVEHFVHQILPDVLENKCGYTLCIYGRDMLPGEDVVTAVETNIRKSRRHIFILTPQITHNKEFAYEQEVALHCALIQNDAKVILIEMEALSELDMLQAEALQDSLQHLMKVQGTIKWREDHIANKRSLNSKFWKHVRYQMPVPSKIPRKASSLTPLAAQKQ
# An asterisk follows results filed as active; i = inactive; ! = not active in a repeat.
SMILES,ST2 inh
CCc1ccc(N=Cc2cc(Br)ccc2O)cc1,36%*
COc1ccc(CN2CCN(Cc3ccccc3Br)CC2)c(OC)c1OC,i
Cc1cc(NC(=O)CSc2nncn2C)ccc1Cl,i
Cn1c(=O)[nH]c(=O)c2c1nc(CN1CCOCC1)n2Cc1c(F)cccc1Cl,i
Cc1ccc(NC(=O)c2ccccc2C)c([N+](=O)[O-])c1,i
CCOc1cc(/C=C2/SC(=O)NC2=O)ccc1OCc1ccccc1,i
CCOC(=O)CN(Cc1ccc(F)cc1)S(=O)(=O)c1ccc(F)c(C)c1,i
COc1ccc(-c2sc(C)nc2C)c(OC)c1OC,i
O=C(CN1C(=O)/C(=C\c2ccc(Cl)cc2)Sc2ccccc21)N1CCCCC1,41%*
CC(=O)N1CCc2c(nc(N(C)C)nc2N(C)Cc2ncc[nH]2)C1,i
CC(C)(C)CC(=O)Nc1cccc(I)c1,i
COc1ccc(C2C(C#N)=C(N)Oc3n[nH]c(C)c32)cc1COc1ccccc1C (stereo not given),i
Cc1ccc(-n2c(C)nc3c(cnn3-c3ccc(F)cc3)c2=O)cc1,i
O=C(NC[C@H]1O[C@@H](CO)[C@@H](O)[C@H]1N1CCN(c2cccc(C(F)(F)F)c2)CC1)Nc1cccc(Cl)c1,i
COc1ccc(OC)c(N2C(=O)CC(N3CCN(c4ccc(F)cc4)CC3)C2=O)c1 (stereo not given),31%*
O=C(Nc1ccccc1[N+](=O)[O-])c1cccc(S(=O)(=O)N2CCCCC2)c1,43%*
C=CCN(CC#CC(O)(c1ccccc1)c1ccccc1)CC=C,i
CCOc1cc(/C=C2/C(=O)N(c3ccccc3)N=C2C)ccc1O,i
COc1ccccc1N1CCN(Cc2ccc(C(=O)O)cc2)CC1,i
COc1cc(OC)c(OC)cc1CN1CCN(c2ccc(F)cc2)CC1,i
NCCNCCSc1ccc(Cl)cc1,i
Nc1ccc(-c2ccc3ccccc3n2)cc1,i
O=C(Nc1ccc(I)cc1)c1ccc(Cl)cc1Cl,i
O=C(c1cccc(Br)c1)N1CCN=C1SCc1cccnc1,i
COc1ccc(N(CC(=O)Nc2ccc(C)c(Cl)c2)S(C)(=O)=O)cc1,i
SMILES,ST2 inh
O=C1c2ccccc2C(=O)N1CN(C(=O)c1ccccc1)c1ccc(F)cc1,77%*
CC(C)CCN(C)C1CCN(S(=O)(=O)c2ccc(C3CCCCC3)cc2)CC1,i
CCNc1ccccc1-c1nc2ccccc2[nH]c1=O,i
COc1ccc2cc3cc(C(=O)NCCCN4CCN(Cc5ccccc5)CC4)oc3nc2c1,i
Cn1c(=O)cc2c3c(c(Nc4ccccc4)ccc31)C(=O)c1ccccc1-2,40%*
CC1=NN(c2cc(C(=O)O)cc(C(=O)O)c2)C(=O)/C1=C\c1ccc(N(C)C)cc1,76%*
O=C(Nc1ccc2nsnc2c1)N1CCCCCC1,i
NC(N)=NS(=O)(=O)c1ccc(N=Cc2cc(Br)cc(Br)c2O)cc1,i
COC(=O)c1ccc(NC(=O)[C@@]23CC[C@](C)(C(=O)O2)C3(C)C)cc1,i
O=C(Nc1nnc(N=Cc2ccc(Br)s2)s1)c1cccs1,i
COc1cc(C2OCC3C(c4ccc(O[C@@H]5O[C@H](COC(C)=O)[C@@H](O)[C@H](O)[C@H]5O[C@@H]5O[C@@H](C)[C@H](O)[C@@H](O)[C@H]5O)c(OC)c4)OCC23)ccc1O (stereo not given in full),i
COC(=O)C(C)Oc1ccc2oc(C)c(C(=O)OC(C)C)c2c1 (stereo not given),i
Cc1ccccc1NS(=O)(=O)c1ccc(-c2ccccc2)cc1,i
CCOc1ccc(C2NC(=O)c3c(sc4c3CCCC4)N2)cc1OCC (stereo not given),i
Cc1nc2ccccc2c2c1C(=O)N(c1cccnc1Cl)C2=O,i
COc1ccc(SCCc2ccccn2)cc1,i
COCCN1C(=O)N(Cc2cccnc2)C(=O)C12CCN(Cc1nc(-c3ccccc3)cs1)CC2,i
CN(Cc1ccccc1)C1CCCN(C(=O)Cn2cnc3ccccc3c2=O)C1 (stereo not given),i
Cc1cccc(-n2ncc3c(Nc4ccc(Br)cc4)ncnc32)c1,i
CN(Cc1csc(-c2ccccc2)n1)C1CCN(S(C)(=O)=O)CC1,i
O=C(c1ccc(O)cc1)c1c(O)cc(O)c([C@@H]2O[C@H](CO)[C@@H](O)[C@H](O)[C@H]2O)c1O,i
Cc1sc2c(c1C)c(=O)n(CCc1ccccc1)c(=O)n2Cc1cccnc1,i
CCC(Sc1nc(N)cc(=O)[nH]1)C(=O)Nc1ccc(Cl)cn1 (stereo not given),i
O=S(=O)(c1ccc(Cl)c(Cl)c1)N1CCCCC1,i
COc1cccc(N(C(C)=O)C2=C(NC3CCCCC3)C(=O)c3ccccc3C2=O)c1,38%*
SMILES,ST2 inh
Cc1ccccc1-n1c(N)c(C#N)c2nc3ccccc3nc21,30%*
COc1cc(N=c2c([N+](=O)[O-])nn(-c3ccccc3)n2O)cc(OC)c1,i
COc1cc(/C=C2\C(=O)N(c3cccc(Cl)c3)N=C2C)cc(OC)c1OC,i
O=C1OC(c2cccc(F)c2)=N/C1=C/c1ccc(-c2ccccc2[N+](=O)[O-])o1,i
Cc1ccc(C(=O)/C=C/C=C/C=C/N(C)C)o1,39%*
O=C(C1CCCCC1)N1CC[C@H](c2nnc(-c3ccccc3)o2)C1,i
C=CCn1c(C)csc1=Nc1ccc(S(=O)(=O)Nc2nc(C)cc(C)n2)cc1,i
COCc1nc(N2CC(n3nc(C)cc3C)C2)c2cnn(C)c2n1,i
c1cc(N2CCOCC2)ncc1-c1noc([C@@H]2CCCN2C2CCOCC2)n1,i
O=C(Cc1ccccc1)Nc1cccc(-c2nc3ccccc3s2)c1,i
COc1cc(CC(C)C(C)Cc2ccc(O)c(O)c2)ccc1O (stereo not given),i
Cc1ccc(S(=O)(=O)Nc2ccccc2CNC(C)(C)C)cc1,i
O=C(O)c1ccc(N=Cc2cc(Br)ccc2O)cc1,i
COc1ccc(OCc2cc(C(=O)N3CCCCO3)n[nH]2)c(Cl)c1,i
O=C(O)c1ccc(NC2=CC(=NS(=O)(=O)c3ccc(Cl)cc3)c3ccccc3C2=O)cc1,48%*
O=C1CCCC2=C1C(c1ccc(O)cc1)Nc1ccc3ccccc3c12 (stereo not given),i
CCOc1ccc(N2CC(C(=O)Nc3cccc(OC)c3)CC2=O)cc1 (stereo not given),i
[N-]=C=C1C(=O)N(CCc2ccccc2)C(=O)[C@H]([n+]2ccccc2)[C@H]1c1ccc(Cl)cc1,34%*
O=C(N[C@H]1CCN2C(=O)[C@@H](Cc3c[nH]c4ccccc34)NC(=O)[C@H]12)c1ccccc1,79%*
CCCn1c(NC(C)c2cc(Cl)ccc2O)nc2ccccc21 (stereo not given),i
CC(C)c1noc([C@@H]2C[C@@H](O)CN2Cc2cc3ccccc3o2)n1,38%*
Cc1ccc(C)n1-c1ccc(OCC(=O)O)cc1,64%*
Cc1c(Cl)cccc1NC(=O)CN1CCCN(Cc2cccc(F)c2)S1(=O)=O,i
Cc1ccc(C(=O)N2CCCC2)cc1[N+](=O)[O-],i
Cc1ccc(S(=O)(=O)N2CCN(c3nc(C)cc(N4CCCC4)n3)CC2)cc1,i
SMILES,ST2 inh
Cc1cc(Br)ccc1OCC(N)=O,i
CC(=O)N1c2c(cc(Br)cc2S(=O)(=O)Nc2ccc3c(c2)OCCO3)CC1C (stereo not given),i
CCOC(=O)c1nn(CC2CC2)c2c1CN(C(=O)C(C)Oc1ccc(Cl)cc1C)CC2 (stereo not given),i
Cc1cccc(NC(=O)CCC2CCCCC2)n1,i
O=C(c1ccc2nc3sc4c(c3c(=O)n2c1)CCCC4)N1CCN(c2ccccc2)CC1,31%*
Cc1nnc(-c2cccc(-c3cc(NCc4ccccn4)nc4[nH]ccc34)c2)o1,35%*
